Legend:
Assay in all cases: DAPPL (digital affinity profiling via proximity ligation, sequencing); 10 mM Tris-HCl pH 7.5, 50 mM NaCl, 1 mM DTT, 4% glycerol, room temperature, 30 min; GST-TFs on glutathione beads, 16-mer random dsDNA library, 0.1% formaldehyde crosslink after washing; high values mean tight binding
Conditions in all cases: protein: recombinant; tags: N-terminal GST; dsDNA, one strand shown
[1] = biological target: T1, FLI1 (Homo sapiens, UniProt Q01543 1-452)
T1 sequence: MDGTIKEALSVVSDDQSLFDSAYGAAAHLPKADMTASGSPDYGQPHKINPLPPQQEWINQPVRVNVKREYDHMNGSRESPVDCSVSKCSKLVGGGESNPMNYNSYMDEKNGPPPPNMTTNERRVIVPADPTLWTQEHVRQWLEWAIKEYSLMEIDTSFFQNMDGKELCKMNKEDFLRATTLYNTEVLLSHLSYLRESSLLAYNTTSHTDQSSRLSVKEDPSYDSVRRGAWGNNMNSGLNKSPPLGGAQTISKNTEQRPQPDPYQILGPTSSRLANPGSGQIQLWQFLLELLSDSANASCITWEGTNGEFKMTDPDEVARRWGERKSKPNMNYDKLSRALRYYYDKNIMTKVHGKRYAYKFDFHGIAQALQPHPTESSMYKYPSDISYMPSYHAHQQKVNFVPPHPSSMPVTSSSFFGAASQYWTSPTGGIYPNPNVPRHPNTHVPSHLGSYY
Procedure, shortened: (§1)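 Human transcription factors carrying a GST fusion were produced in yeast, bound to glutathione beads, tagged with DNA barcodes and pooled together with a tag-only sample. Each pool was held with 200 nmole of a random double-stranded 16-mer DNA library in Tris/NaCl/DTT/glycerol buffer for 30 min at room temperature, then washed, crosslinked in 0.1% formaldehyde, proximity-ligated with BsaI/T4 ligase (1 h, 37 °C), PCR-amplified and sequenced on an Illumina NextSeq500. Binding signal is the read frequency of each hexamer for a given factor divided by its frequency in the tag-only sample.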

[2] = biological target: T2, ELK1 (Homo sapiens, UniProt P19419 1-428)
T2 sequence: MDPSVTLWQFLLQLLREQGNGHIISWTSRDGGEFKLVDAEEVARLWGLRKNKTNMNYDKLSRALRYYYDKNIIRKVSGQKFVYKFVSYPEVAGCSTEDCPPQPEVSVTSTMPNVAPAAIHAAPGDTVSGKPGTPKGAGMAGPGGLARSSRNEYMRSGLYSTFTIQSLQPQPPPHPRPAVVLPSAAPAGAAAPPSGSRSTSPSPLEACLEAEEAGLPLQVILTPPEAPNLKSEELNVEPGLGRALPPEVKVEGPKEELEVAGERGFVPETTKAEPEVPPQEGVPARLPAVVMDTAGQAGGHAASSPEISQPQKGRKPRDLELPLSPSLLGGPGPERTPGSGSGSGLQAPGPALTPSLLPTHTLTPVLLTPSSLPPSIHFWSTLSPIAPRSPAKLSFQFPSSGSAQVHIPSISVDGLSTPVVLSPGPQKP
Procedure, shortened: as §1

[3] = biological target: T3, GABPA (Homo sapiens, UniProt Q06546 1-454)
T3 sequence: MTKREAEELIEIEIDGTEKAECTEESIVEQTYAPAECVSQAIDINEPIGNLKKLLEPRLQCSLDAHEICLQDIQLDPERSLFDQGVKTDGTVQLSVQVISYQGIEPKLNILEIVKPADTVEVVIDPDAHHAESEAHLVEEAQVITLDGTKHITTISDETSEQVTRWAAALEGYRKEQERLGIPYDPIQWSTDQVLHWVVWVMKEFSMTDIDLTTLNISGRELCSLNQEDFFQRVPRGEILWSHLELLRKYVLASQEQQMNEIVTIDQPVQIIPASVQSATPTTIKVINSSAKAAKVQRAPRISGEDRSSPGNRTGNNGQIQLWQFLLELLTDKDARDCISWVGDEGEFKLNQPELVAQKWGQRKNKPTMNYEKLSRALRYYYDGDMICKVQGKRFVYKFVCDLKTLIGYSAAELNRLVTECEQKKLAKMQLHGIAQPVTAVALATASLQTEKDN
Procedure, shortened: as §1

[4] = biological target: T4, ERG (Homo sapiens, UniProt P11308 1-479)
T4 sequence: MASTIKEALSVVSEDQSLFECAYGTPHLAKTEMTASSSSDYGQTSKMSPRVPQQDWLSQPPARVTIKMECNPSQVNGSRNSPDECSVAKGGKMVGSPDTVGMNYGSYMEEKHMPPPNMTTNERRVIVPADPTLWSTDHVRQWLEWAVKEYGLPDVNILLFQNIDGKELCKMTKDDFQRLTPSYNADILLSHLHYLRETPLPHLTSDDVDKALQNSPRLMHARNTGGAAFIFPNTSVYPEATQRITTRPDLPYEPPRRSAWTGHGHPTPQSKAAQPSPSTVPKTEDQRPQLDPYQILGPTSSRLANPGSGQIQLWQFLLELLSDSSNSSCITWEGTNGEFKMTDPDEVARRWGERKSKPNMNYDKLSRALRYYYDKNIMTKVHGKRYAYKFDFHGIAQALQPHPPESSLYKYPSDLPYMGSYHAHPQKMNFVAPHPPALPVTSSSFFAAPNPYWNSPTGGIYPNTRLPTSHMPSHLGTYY
Procedure, shortened: as §1

[5] = biological target: ELF1 (Homo sapiens, UniProt P32519 1-619)
Procedure, shortened: as §1

[6] = biological target: T5, EHF (Homo sapiens, UniProt Q9NZC4 1-300)
T5 sequence: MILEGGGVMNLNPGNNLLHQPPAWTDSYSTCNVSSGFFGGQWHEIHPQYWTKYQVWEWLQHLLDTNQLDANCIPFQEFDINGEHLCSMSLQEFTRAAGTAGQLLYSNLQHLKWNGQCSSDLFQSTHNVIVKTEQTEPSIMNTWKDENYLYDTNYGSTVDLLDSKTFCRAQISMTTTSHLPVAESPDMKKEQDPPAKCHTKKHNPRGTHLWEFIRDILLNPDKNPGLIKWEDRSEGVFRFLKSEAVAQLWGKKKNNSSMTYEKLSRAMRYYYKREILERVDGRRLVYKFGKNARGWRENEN
Procedure, shortened: as §1

[7] = biological target: T6, ELK3 (Homo sapiens, UniProt P41970 1-407)
T6 sequence: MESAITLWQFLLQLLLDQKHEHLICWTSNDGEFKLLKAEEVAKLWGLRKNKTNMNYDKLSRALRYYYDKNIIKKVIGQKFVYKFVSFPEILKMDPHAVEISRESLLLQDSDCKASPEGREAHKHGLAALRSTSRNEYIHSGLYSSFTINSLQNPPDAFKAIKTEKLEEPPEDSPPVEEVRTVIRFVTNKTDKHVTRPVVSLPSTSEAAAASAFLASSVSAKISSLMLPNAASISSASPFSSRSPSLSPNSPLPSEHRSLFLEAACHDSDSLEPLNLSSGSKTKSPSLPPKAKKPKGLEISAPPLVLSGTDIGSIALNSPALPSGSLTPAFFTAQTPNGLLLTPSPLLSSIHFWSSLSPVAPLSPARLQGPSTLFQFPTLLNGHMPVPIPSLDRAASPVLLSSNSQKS
Procedure, shortened: as §1

[8] = biological target: T7, FEV (Homo sapiens, UniProt Q99581 1-238)
T7 sequence: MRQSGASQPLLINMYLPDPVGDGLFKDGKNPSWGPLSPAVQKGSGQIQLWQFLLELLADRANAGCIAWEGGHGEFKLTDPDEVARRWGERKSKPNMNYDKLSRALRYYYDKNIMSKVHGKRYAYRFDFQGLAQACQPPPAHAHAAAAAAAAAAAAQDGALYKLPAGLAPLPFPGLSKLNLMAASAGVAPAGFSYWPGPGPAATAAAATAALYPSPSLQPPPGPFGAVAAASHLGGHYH
Procedure, shortened: as §1

[9] = biological target: ETV5 (Homo sapiens, UniProt P41161 1-510)
Procedure, shortened: as §1

[10] = biological target: T8, SPIC (Homo sapiens, UniProt Q8N5J4 1-248)
T8 sequence: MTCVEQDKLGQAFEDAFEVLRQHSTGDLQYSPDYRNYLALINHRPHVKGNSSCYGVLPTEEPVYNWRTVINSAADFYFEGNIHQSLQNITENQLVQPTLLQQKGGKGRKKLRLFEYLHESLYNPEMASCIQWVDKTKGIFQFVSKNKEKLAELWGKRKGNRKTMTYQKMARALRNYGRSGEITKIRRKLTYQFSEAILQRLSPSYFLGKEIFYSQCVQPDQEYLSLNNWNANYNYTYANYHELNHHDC
Procedure, shortened: as §1

[11] = biological target: ELF4 (Homo sapiens, UniProt Q99607 1-663)
Procedure, shortened: as §1

[12] = biological target: T9, ELK4 (Homo sapiens, UniProt P28324-2 1-405)
T9 sequence: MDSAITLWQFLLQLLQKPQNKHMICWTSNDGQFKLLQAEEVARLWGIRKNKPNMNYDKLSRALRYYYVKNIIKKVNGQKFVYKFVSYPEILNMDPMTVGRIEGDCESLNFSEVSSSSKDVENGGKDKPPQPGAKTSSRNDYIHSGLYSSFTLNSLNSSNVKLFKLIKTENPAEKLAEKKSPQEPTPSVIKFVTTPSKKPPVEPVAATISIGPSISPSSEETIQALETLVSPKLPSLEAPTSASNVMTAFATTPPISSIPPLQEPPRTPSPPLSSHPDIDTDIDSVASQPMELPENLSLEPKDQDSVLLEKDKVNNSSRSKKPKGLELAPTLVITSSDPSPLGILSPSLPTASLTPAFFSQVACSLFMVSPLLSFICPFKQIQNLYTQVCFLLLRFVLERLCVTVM
Procedure, shortened: as §1

[13] = biological target: T10, ETV2 (Homo sapiens, UniProt O00321 1-342)
T10 sequence: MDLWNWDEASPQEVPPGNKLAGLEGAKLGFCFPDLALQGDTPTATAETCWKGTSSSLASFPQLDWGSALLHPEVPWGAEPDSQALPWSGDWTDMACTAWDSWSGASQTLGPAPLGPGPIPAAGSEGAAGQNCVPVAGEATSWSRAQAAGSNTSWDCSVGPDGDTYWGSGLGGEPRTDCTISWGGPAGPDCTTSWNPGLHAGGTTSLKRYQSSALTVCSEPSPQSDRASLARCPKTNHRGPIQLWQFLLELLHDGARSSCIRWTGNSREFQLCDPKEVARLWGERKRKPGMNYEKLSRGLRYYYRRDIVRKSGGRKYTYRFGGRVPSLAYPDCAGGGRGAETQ
Procedure, shortened: as §1

[14] = biological target: T11, ELF3 (Homo sapiens, UniProt P78545 1-371)
T11 sequence: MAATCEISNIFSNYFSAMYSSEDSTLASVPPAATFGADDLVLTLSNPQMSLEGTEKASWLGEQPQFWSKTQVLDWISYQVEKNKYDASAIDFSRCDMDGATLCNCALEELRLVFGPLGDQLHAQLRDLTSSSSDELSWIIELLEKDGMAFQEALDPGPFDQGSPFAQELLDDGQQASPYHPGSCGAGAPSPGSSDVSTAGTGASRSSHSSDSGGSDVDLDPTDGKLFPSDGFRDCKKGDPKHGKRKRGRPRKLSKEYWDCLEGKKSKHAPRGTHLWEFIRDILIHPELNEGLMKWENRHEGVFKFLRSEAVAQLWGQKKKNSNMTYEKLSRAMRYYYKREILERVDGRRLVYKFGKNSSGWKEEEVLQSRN
Procedure, shortened: as §1

[15] = biological target: ETV1 (Homo sapiens, UniProt P50549 1-477)
Procedure, shortened: as §1

[16] = biological target: SPI1 (Homo sapiens, UniProt P17947 1-270)
Procedure, shortened: as §1

[17] = biological target: SPIB (Homo sapiens, UniProt Q01892 1-262)
Procedure, shortened: as §1

ELF1, sequence (P32519 whole entry): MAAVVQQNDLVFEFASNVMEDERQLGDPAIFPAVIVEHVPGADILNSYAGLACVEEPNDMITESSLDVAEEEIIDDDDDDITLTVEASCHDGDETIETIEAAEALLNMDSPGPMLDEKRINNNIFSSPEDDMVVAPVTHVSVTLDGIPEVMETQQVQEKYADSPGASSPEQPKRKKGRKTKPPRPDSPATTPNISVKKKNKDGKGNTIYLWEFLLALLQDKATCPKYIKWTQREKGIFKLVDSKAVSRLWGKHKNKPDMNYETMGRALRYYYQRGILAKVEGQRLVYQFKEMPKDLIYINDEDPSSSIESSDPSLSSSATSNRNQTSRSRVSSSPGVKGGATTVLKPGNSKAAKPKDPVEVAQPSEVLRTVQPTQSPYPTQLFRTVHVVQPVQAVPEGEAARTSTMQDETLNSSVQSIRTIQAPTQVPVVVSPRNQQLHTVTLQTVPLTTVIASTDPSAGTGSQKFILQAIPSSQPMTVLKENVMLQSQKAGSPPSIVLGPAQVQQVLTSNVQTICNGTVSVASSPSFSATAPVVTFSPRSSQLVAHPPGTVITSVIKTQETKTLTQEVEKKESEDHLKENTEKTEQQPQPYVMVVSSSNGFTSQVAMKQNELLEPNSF
ETV5, sequence (P41161 whole entry): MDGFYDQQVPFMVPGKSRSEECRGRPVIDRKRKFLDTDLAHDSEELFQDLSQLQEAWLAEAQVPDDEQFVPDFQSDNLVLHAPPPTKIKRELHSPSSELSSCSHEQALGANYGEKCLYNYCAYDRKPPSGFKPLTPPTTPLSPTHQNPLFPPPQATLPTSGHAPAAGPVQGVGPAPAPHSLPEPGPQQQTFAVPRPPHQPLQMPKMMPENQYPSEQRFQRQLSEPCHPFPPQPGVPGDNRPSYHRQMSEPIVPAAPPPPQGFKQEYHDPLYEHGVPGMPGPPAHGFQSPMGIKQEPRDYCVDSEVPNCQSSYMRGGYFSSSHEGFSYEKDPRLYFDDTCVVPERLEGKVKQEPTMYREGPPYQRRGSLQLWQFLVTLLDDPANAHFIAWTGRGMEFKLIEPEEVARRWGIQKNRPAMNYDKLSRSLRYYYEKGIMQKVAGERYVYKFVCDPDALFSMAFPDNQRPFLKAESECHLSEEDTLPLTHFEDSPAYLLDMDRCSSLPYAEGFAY
ELF4, sequence (Q99607 whole entry): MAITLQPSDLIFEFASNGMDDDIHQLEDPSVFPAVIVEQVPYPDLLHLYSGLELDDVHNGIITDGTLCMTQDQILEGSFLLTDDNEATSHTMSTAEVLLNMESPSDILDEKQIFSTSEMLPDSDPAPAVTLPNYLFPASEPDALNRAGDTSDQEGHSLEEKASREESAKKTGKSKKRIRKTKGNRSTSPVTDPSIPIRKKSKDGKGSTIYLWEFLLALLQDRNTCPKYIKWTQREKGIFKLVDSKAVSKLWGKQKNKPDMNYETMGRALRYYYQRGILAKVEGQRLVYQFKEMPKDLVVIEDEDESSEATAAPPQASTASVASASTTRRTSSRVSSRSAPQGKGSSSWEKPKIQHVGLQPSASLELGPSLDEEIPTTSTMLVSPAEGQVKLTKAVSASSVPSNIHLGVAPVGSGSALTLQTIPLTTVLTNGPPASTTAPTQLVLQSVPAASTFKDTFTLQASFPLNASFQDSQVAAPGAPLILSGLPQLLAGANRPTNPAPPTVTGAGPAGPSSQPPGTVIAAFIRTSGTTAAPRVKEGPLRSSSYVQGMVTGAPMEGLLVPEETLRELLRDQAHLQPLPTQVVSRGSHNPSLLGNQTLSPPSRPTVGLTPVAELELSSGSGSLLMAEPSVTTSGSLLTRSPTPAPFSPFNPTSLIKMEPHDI
ETV1, sequence (P50549 whole entry): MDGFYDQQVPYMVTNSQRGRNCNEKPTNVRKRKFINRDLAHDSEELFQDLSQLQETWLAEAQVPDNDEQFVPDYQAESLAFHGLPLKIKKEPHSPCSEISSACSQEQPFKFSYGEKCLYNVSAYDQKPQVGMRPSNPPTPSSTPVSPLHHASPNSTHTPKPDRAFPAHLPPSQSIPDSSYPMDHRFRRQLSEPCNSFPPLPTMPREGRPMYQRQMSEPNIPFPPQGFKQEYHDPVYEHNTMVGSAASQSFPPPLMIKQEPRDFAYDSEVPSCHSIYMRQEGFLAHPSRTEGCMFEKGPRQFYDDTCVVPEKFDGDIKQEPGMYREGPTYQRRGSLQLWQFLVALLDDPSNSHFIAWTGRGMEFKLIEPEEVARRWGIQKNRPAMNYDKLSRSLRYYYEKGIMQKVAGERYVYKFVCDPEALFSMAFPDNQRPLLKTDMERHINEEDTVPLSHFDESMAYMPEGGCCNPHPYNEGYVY
SPIB, sequence (Q01892 whole entry): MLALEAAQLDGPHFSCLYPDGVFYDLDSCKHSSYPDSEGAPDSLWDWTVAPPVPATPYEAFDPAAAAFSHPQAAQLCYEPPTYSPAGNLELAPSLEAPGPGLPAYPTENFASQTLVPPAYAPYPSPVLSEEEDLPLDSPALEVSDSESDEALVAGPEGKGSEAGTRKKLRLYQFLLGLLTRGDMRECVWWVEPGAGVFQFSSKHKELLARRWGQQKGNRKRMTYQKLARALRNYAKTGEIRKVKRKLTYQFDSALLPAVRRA

Sequence | binding signal [1] | binding signal [2] | binding signal [3] | binding signal [4] | binding signal [5] | binding signal [6] | binding signal [7] | binding signal [8] | binding signal [9] | binding signal [10] | binding signal [11] | binding signal [12] | binding signal [13] | binding signal [14] | binding signal [15] | binding signal [16] | binding signal [17]
CTACAG | 1.17 fold enrichment (6-mer frequency, TF over GST control) | 1.01 fold enrichment (6-mer frequency, TF over GST control) | 1.16 fold enrichment (6-mer frequency, TF over GST control) | 1.03 fold enrichment (6-mer frequency, TF over GST control) | 1.08 fold enrichment (6-mer frequency, TF over GST control) | 1.05 fold enrichment (6-mer frequency, TF over GST control) | 1.08 fold enrichment (6-mer frequency, TF over GST control) | 1.04 fold enrichment (6-mer frequency, TF over GST control) | 1.07 fold enrichment (6-mer frequency, TF over GST control) | 1.04 fold enrichment (6-mer frequency, TF over GST control) | 1.02 fold enrichment (6-mer frequency, TF over GST control) | 1.07 fold enrichment (6-mer frequency, TF over GST control) | 1.02 fold enrichment (6-mer frequency, TF over GST control) | 1 fold enrichment (6-mer frequency, TF over GST control) | 1.06 fold enrichment (6-mer frequency, TF over GST control) |  | 
GCTGAC | 1.17 fold enrichment (6-mer frequency, TF over GST control) | 1.1 fold enrichment (6-mer frequency, TF over GST control) | 1.04 fold enrichment (6-mer frequency, TF over GST control) |  | 1.16 fold enrichment (6-mer frequency, TF over GST control) | 1.21 fold enrichment (6-mer frequency, TF over GST control) | 1.13 fold enrichment (6-mer frequency, TF over GST control) | 1.12 fold enrichment (6-mer frequency, TF over GST control) | 1.03 fold enrichment (6-mer frequency, TF over GST control) | 1.1 fold enrichment (6-mer frequency, TF over GST control) | 1.1 fold enrichment (6-mer frequency, TF over GST control) | 1.05 fold enrichment (6-mer frequency, TF over GST control) | 1.38 fold enrichment (6-mer frequency, TF over GST control) | 1.27 fold enrichment (6-mer frequency, TF over GST control) | 1.03 fold enrichment (6-mer frequency, TF over GST control) | 1.04 fold enrichment (6-mer frequency, TF over GST control) | 1.12 fold enrichment (6-mer frequency, TF over GST control)

Source: publication PMC7862700, “An all-to-all approach to the identification of sequence-specific readers for epigenetic DNA modifications on cytosine”
